Reference: PubChem BioAssay AID652104 (National Center for Advancing Translational Sciences (NCATS), 2013)
Screen size: about 410,000 compounds; about 7,200 (1.8%) were called active. Another 7% or so got no clear call; they are omitted. Calls follow the shape of the dose curve; as a rule, active = well fitted activation curve with a large enough effect; inconclusive = small, poorly fitted or top-dose-only effect, or another doubt; inactive = no such curve, though single readings can be large or run the other way. The sample as a whole holds a higher share of actives than the screen did.

Experiment: qHTS of TDP-43 Inhibitors; also: nearly all actives have a fitted effect of over 50% in size; as to growth rescue (activation): % of control where 0% means no effect
Settings: TDP-43 expressing yeast growth rescue, BacTiter-Glo, 24 h; series mostly up to 46.1 µM; growth rescue (activation): at the top concentration
How it was run: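 Yeast cells expressing TDP-43 under galactose induction are exposed to compounds for 24 hr at 30 deg C. BacTiter-Glo luminescence measures growth, so protective compounds score as activators.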
Potency is read from the fitted curve at half-maximal effect.

Structure (SMILES)	growth rescue (activation)	Potency
CCN(CC)C(=O)Oc1ccc(Br)cc1C(=O)Nc1ccc(F)c(Cl)c1	17.1% (inactive)	–
Clc1ccc(Nc2nc(-c3cccs3)cs2)nc1	–	8.91 µM (active)
CCCC(=O)Nc1ccc2oc(-c3ccc(O)c(Br)c3)nc2c1	18% (inactive)	–
COc1ccc(-n2c(SC)nc3sc4c(c3c2=O)CCN(C(C)=O)C4)cc1	-5.38% (inactive)	–
Cn1nc(-c2ccccc2)c(-c2ccccc2)c(C(=O)Nc2ccc(S(N)(=O)=O)cc2)c1=O	7.79% (inactive)	–
Clc1ccc(CSc2nncn3c2cc2occc23)cc1	–	25.1 µM (active)
CC(=O)c1cccc(Nc2ccc3cc(S(=O)(=O)N4CCC(C)CC4)ccc3n2)c1	26.4% (inactive)	–
N/C(=N\OC(=O)Cc1ccccc1[N+](=O)[O-])c1ccc(Br)cc1	–	15.8 µM (active)
CCOc1ccccc1Oc1cn[nH]c1-c1ccc(OC)cc1O	–	22.4 µM (active)
O=C(Nc1ccc(-c2nc3cc(NC(=O)c4ccccc4Cl)ccc3o2)cc1)c1ccccc1Cl	-11% (inactive)	–
CCc1cc2c(SCC(=O)Nc3ncc(Cl)c(C)c3Cl)ncnc2s1	29.1% (inactive)	–
CCCn1c(=N)n(CC(O)COc2ccccc2OC)c2ccccc21 (centres undefined)	13.5% (inactive)	–
COc1ccc([C@H]2CC(=O)C=C(/C=C/c3ccc(Cl)cc3)C2)cc1	19.9% (inactive)	–
CN(C(=O)c1cc2c(=O)n3ccccc3nc2s1)C1CCCCC1	–	14.1 µM (active)
COc1ccccc1C(=O)Nc1c(C(=O)Nc2ccc(C)cc2)oc2ccccc12	6.8% (inactive)	–
COC(=O)c1ccc2nc(-c3ccc(F)cc3)c(Cc3ccc(C)cc3)n2c1	25.1% (inactive)	–
CC(C)(C)NC(=O)NC(=O)COC(=O)Cc1ccc(Cl)cc1Cl	–	35.5 µM (active)
Cc1c(Br)ccc(NC(=O)COc2ccccc2C(N)=O)c1C	10.9% [at 9.22 µM] (inactive)	–
CCOc1ccc(CCNC(=O)c2ccc3c(c2)sc2nc(-c4ccc(F)cc4)cn23)cc1OCC	19.4% (inactive)	–
CCOC(=O)c1ccc2c(c1)N(Cc1cccc(OC)c1)C(=O)c1ccccc1S2(=O)=O	11.1% (inactive)	–
Cc1ccc2cccc(NC(=O)C(C)Oc3ccc(C)c(C)c3)c2n1 (centres undefined)	20% (inactive)	–
CCOC(=O)c1cc2occc2n1CC(=O)NC1CCC(C)CC1 (centres undefined)	-11.8% (inactive)	–
COc1ccc(CN2CN(C(C)C)CSC2=S)cc1	-6.51% (inactive)	–
Cn1c(=O)c2[nH]c(NCC3CCCO3)nc2n(-c2ccccc2)c1=O (centres undefined)	0.787% (inactive)	–
COc1ccc2c(c1)C(c1cccs1)=NNC(c1cccnc1)=N2	-15% [at 9.22 µM] (inactive)	–
CC1C(=O)N(Cc2cn(Cc3ccco3)nn2)CCS(=O)(=O)N1Cc1ccc(-c2cccc(CO)c2)cc1 (centres undefined)	19.9% (inactive)	–
CSc1nc(=O)c2c(n1C)NC(=O)CC2c1ccccc1OC(C)C (centres undefined)	5.81% [at 9.22 µM] (inactive)	–
Cc1ccc2cccc(NC(=O)c3ccc(OC(C)C)cc3)c2n1	–	11.2 µM (active)
Cc1ccc2ncc(C(=O)Nc3ccc(OC(F)(F)F)cc3)c(=O)n2c1	0.45% (inactive)	–
